According to the supplement of paper PMC9694430:

How the values were obtained:
Assay in all cases: thermal shift delta Tm vs DMSO control; higher = stronger stabilization (binding)
Settings in all cases: 12.5 µM; protein concentration 2 µM
LOC_OS04G57630-cb004 = test system: LOC_OS04G57630-cb004
Outline: (§1)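 Purified, E. coli-expressed rice kinase domain constructs were tested by differential scanning fluorimetry in 96-well plates: 19.5 μl of 2 μM kinase in 100 mM potassium phosphate pH 7.5, 150 mM NaCl, 10% glycerol, 5 × SYPRO Orange, plus compound in DMSO. Fluorescence was read from 25°C to 95°C at 0.05°C/s. Melting temperatures came from Boltzmann fits, and the shift is the triplicate mean relative to protein with DMSO alone.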

LOC_OS05G07850-cb002 = test system: LOC_OS05G07850-cb002
Outline: as §1

LOC_OS05G28520-cb001 = test system: LOC_OS05G28520-cb001
Outline: as §1

LOC_OS05G30820-cb001 = test system: LOC_OS05G30820-cb001
Outline: as §1

LOC_OS05G43570-cb004 = test system: LOC_OS05G43570-cb004
Outline: as §1

LOC_OS06G16330-cb003 = test system: LOC_OS06G16330-cb003
Outline: as §1

LOC_OS06G22820-cb001 = test system: T1, LOC_OS06G22820-cb001
T1 sequence (whole entry): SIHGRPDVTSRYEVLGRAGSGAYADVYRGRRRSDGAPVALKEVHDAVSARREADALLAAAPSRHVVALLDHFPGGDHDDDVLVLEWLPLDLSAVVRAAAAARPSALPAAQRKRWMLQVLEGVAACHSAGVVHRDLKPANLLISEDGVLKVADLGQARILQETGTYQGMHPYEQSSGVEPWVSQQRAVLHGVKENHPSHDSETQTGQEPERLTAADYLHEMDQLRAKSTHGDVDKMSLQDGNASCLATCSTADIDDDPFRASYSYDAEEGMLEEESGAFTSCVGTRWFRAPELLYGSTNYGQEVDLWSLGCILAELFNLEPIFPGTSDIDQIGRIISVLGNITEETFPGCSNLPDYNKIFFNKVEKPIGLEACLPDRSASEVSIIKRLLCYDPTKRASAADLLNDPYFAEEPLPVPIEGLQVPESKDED
Outline: as §1

LOC_OS07G06570-cb004 = test system: LOC_OS07G06570-cb004
Outline: as §1

LOC_OS07G07230-cb001 = test system: LOC_OS07G07230-cb001
Outline: as §1

LOC_OS05G16824-cb004 = test system: LOC_OS05G16824-cb004
Outline: as §1

Chain of LOC_OS06G16330-cb003 (as listed by the source): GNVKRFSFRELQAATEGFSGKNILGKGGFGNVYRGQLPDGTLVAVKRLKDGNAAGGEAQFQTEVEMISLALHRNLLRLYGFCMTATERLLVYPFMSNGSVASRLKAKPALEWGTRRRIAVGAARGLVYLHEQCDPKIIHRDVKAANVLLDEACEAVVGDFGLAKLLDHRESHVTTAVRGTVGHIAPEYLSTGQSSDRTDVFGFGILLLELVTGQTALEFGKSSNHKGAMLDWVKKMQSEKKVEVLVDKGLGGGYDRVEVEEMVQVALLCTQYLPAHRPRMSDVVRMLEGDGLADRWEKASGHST

| SMILES | thermal shift delta Tm (LOC_OS04G57630-cb004) [°C] | thermal shift delta Tm (LOC_OS05G07850-cb002) [°C] | thermal shift delta Tm (LOC_OS05G28520-cb001) [°C] | thermal shift delta Tm (LOC_OS05G30820-cb001) [°C] | thermal shift delta Tm (LOC_OS05G43570-cb004) [°C] | thermal shift delta Tm (LOC_OS06G16330-cb003) [°C] | thermal shift delta Tm (LOC_OS06G22820-cb001) [°C] | thermal shift delta Tm (LOC_OS07G06570-cb004) [°C] | thermal shift delta Tm (LOC_OS07G07230-cb001) [°C] | thermal shift delta Tm (LOC_OS05G16824-cb004) [°C] |
| --- | --- | --- | --- | --- | --- | --- | --- | --- | --- | --- |
| CCC[C@H](NC(=O)/C(C#N)=C/c1cccc(Br)n1)c1ccccc1 [Degrasyn (WP1130)] | -2.22 | -0.67 | -0.84 | 0.52 | -0.8 | -2.97 | 0.49 | -0.53 | 0.24 |  |
| C=CC(=O)Nc1cccc(Sc2nc(Nc3ccc(N4CCN(C)CC4)cc3)ncc2Cl)c1 | 4.52 | 11.5 | 7.81 | 2.25 | 0.95 | 5.61 | -0.33 | 0.28 | 0.95 | 7.67 |
| O=C(O)c1cc(O)c2c(c1)[C@@H]([C@H]1c3cc(C(=O)O)cc(O)c3C(=O)c3c(O[C@@H]4O[C@H](CO)[C@@H](O)[C@H](O)[C@H]4O)cccc31)c1cccc(O[C@@H]3O[C@H](CO)[C@@H](O)[C@H](O)[C@H]3O)c1C2=O [Sennoside B] | -0.43 | -1.7 | 2.58 | 0.73 | 1.55 | -0.98 | 1.61 | 4.56 | -0.03 |  |
| Cc1cnc(Nc2ccc(OCCN3CCCC3)cc2)nc1Nc1cccc(S(=O)(=O)NC(C)(C)C)c1 | 1.75 | 8.73 | 0.76 | 0.92 | 0.64 | 4.38 | 0.29 | 0.27 | 0.07 | 6.93 |
| Cc1cc(Nc2ncc(Cl)c(Nc3ccccc3S(=O)(=O)C(C)C)n2)c(OC(C)C)cc1C1CCNCC1 [Ceritinib (LDK378)] | 0.2 | 3.05 | 0.31 | 0.63 | 0.27 | 4.76 | 0.68 | 1.5 | 0.14 | -1.5 |
| Cc1ncc(CO)c(CO)c1O [Pyridoxine] | -0.04 | 0.43 | -0.11 | 0.06 | 0.36 | -0.45 | 0.67 | 1.06 | 0.72 |  |
